Each structure is given as a SMILES string. The whole screen tested about 4,600 compounds, of which about 2,900 (63%) were called active. The set was probably picked from earlier hits. Not all results are given here. A number with no mark means an inactive call.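 The calls were made as follows: active = inhibition of yeast growth at or above a set limit in either of two replicates at 10 µM; inactive = the rest.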

The nature of this assay: TIM10 isogenic control strain growth inhibition – single concentration, luminescence, S. cerevisiae, counter-screen for tim10-1 synthetic lethality project, confirmation (AID 463215).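 Also: isogenic wild-type TIM10 control yeast grown in succinate dextrose medium; this counterscreen used the strain with wild-type TIM10; 0% = yeast with DMSO and 100% = medium wells lacking yeast.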 The settings on record: BacTiter-Glo luminescence, 24 h, at 10 µM, active compounds read high. Background: The purpose of a counterscreen is to sort out artefacts and off-target activity.
As for `Nc1ccccc1SC(C[N+](=O)[O-])c1ccccc1` (configuration not stated), the inhibition – broadly, the drop in the measured response relative to a control, in per cent – was 53.5% (active).

`O=C(O)CCCC(=O)Nc1ccccc1-n1ccnc1`: the inhibition is -10.4%.

Regarding `COc1cc(NC(=O)c2cccs2)ccc1NC(=O)c1ccccc1Cl`, the inhibition is 5.7%.

For `COc1ccc(NC(=O)/C(Cl)=C(/Cl)S(=O)Cc2ccc(C)cc2)cn1` (configuration not stated), the inhibition was 88% (active).

Consider `CCCc1nc2c(c(=O)c3ccccc3n2C)c(=O)n1C1CCCCCC1`, for which the inhibition is -18.1%.

As to `O=C(N/N=C/c1c[nH]c2ccccc12)c1cc2ccccc2o1`, the inhibition was 22.9%.

As for `CC(C)c1ccc(NC(=S)NC2CC3C=CC2C3)cc1` (configuration not stated), the inhibition is 35.2% (active).

For the compound `CC[C@@H]1Cc2cc(O)ccc2C2=C1c1ccc(O)cc1C[C@H]2CC`, the inhibition is 66.3% (active).

With `CC(=NCc1ccc2c(c1)OCO2)C1=C(O)c2ccccc2C1=O`, the inhibition was 66.2% (active).

Regarding `Cc1ccc(-c2ccnc3nc(Sc4ncc(C(F)(F)F)cc4Cl)nn23)cc1`, the inhibition is 29.6%.

For `C=C(C)COc1ccc(-c2n[nH]c(C)c2-c2ccccc2)c(O)c1`, the inhibition was 40.1% (active).

Consider `O=C1C=CC(=O)N1c1ccc(N2CCCCC2)cc1`, for which the inhibition was 85.4% (active).

As to `Cc1ccc(-c2nn(C(C)(C)C)c3ncnc(N)c23)cc1`, the inhibition was 54.8% (active).

Regarding `CCOC(=O)C1Sc2[nH]c(=O)sc2C(c2ccc(Cl)cc2)C1C(=O)OCC` (configuration not stated), the inhibition is 48.2% (active).

Regarding `O=S(=O)(ON(c1ccccc1)S(=O)(=O)c1ccccc1)c1ccccc1`, the inhibition was -4.35%.

As for `CCC(C)(C)n1nnnc1CN1CCN(c2nc3ccc(C)cc3cc2C#N)CC1`, the inhibition was 24.8%.

Regarding `Cc1ccc(-c2noc(CSc3nnc(-c4ccncc4)n3-c3ccc(F)cc3)n2)cc1`, the inhibition is 30.2% (active).

`O=C(Nc1ccc(NC(=O)c2cccs2)cn1)c1ccco1`: the inhibition was 32.2% (active).

Turning to `COC(=O)c1c(NC(=O)CSc2nncs2)sc2c1CCCCC2`, the inhibition was 25.7%.

Take `COCCNC(=O)/C(C#N)=C/c1cccc(OCc2ccccc2)c1`: the inhibition was 69.5% (active).

As for `CCn1c(CSCc2c(Cl)cccc2Cl)n[nH]c1=S`, the inhibition was 35.4% (active).

`CC1=C/C(=N\OS(=O)(=O)c2ccccc2)C=CC1=O`: the inhibition is -32.8%.

Regarding `COc1ccc(/C=C(\C#N)C(=O)ONC2=NCCCCC2)cc1`, the inhibition is 59% (active).

On to `COc1ccc(/C(N)=N/OC(=O)CCCc2ccccc2)cc1`, for which the inhibition was 39.8% (active).

For `CCCCC1(C(=O)OCC)NC(c2ccc(O)cc2)C2C(=O)N(c3ccccc3)C(=O)C21` (configuration not stated), the inhibition is 7%.

For the compound `O=c1[nH]cnc2c1c(-c1ccccc1)cn2-c1ccc(F)cc1`, the inhibition was -25.6%.

For the compound `Cc1ccoc1C(=O)Nc1cccc(Oc2ccccc2)c1`, the inhibition was 61% (active).

Consider `O=C(NC(Nc1nc2ccc([N+](=O)[O-])cc2s1)(C(F)(F)F)C(F)(F)F)c1ccccc1`, for which the inhibition is 77.7% (active).

In the case of `C=CCNC(=S)NNC(=O)COc1c(Cl)cc(Cl)cc1Cl`, the inhibition is 2.85%.

Turning to `O=C1c2ccccc2C(=O)N1CC1c2ccccc2CCN1S(=O)(=O)c1ccccc1` (configuration not stated), the inhibition was 22.5%.

For `CC(=O)Oc1ccc(N(C(C)=O)S(=O)(=O)c2ccc3ccccc3c2)cc1Br`, the inhibition is 40.5% (active).

Take `O=[N+]([O-])c1ccc(C=Nc2ccc(Cl)cc2Cl)s1`: the inhibition is 44.1% (active).

`O=C(Nc1cccc(Cl)c1)C1CCCN(c2cnccn2)C1` (configuration not stated): the inhibition was 5.7%.

For the compound `C[C@@H](NC(=O)OC(C)(C)C)c1nnc(S(=O)(=O)Cc2ccccc2)o1`, the inhibition was 43.6% (active).

`Cc1ccc2nc(-c3ccc(SCC(=O)Nc4cc(C)on4)nc3)[nH]c2c1`: the inhibition was 2.7%.

For `Cc1ccc(C(=O)COc2cccc(NC(=O)c3ccco3)c2)cc1`, the inhibition is 53.1% (active).

In the case of `O=C(Nc1ccc(Cl)c(Cl)c1)N1CC=C(c2ccccc2)CC1`, the inhibition was 33.3% (active).

As to `COc1ccc2c(CN3CCN(S(=O)(=O)c4cccs4)CC3)cc(=O)oc2c1`, the inhibition was -35.7%.

In the case of `Oc1ccc(/C=N/N(Cc2ccccc2)c2ccccc2)cc1`, the inhibition was 28.2%.

Turning to `CCOC(=O)C1=C(C)N=c2s/c(=C\C(=O)OC)c(=O)n2C1c1ccc(OC)cc1` (configuration not stated), the inhibition is 53.6% (active).

Consider `O=C(Oc1c(-c2ccco2)oc2ccccc2c1=O)c1cccnc1`, for which the inhibition is 48% (active).

Consider `CCN(CC)c1ccc(/C=N/NC(=O)c2cnccn2)c(O)c1`, for which the inhibition was 41.4% (active).

Take `C/C(=N/NC(=S)Nc1ccccc1)c1ccc2c(c1)OCO2`: the inhibition was 38.8% (active).

For the compound `OC(CNCC1CCCO1)Cn1c2ccc(Br)cc2c2cc(Br)ccc21` (configuration not stated), the inhibition is 51.4% (active).

For the compound `CSCCC(NS(=O)(=O)/C=C/c1ccccc1)C(=O)N1CCC(C)CC1` (configuration not stated), the inhibition was 2.25%.

Turning to `CS(=O)(=O)c1sc2nc(-c3ccccc3)cc(-c3ccccc3)c2c1N`, the inhibition is -14.8%.

Regarding `COC(=O)c1sccc1NS(=O)(=O)c1ccc(F)cc1F`, the inhibition is 42.8% (active).

Regarding `Cc1ccc2nc(N(CCN(C)C)C(=O)C3=COCCO3)sc2c1`, the inhibition was 34.9% (active).

As for `Cc1cc(Nc2ccccc2)n(C(=O)c2ccc(N)cc2)n1`, the inhibition was 57.5% (active).

As for `O=C(NCCN1C(=O)S/C(=C\c2cccnc2)C1=O)c1cccc(OC(F)F)c1`, the inhibition is -9.15%.

As to `Cc1ccc(N2C(=O)C3C4C=CC(CC4)C3C2=O)cc1Cl` (configuration not stated), the inhibition was 0.2%.

In the case of `COc1cc([N+](=O)[O-])ccc1NC(=O)COC(=O)CCOc1ccc(C)cc1`, the inhibition was 43.4% (active).

As for `O=C(CCN1CCc2ccccc2C(O)(c2ccccc2)C1)c1ccc2c(c1)OCCO2` (configuration not stated), the inhibition is 46.2% (active).

Consider `Nc1cc(OC(=O)c2ccccc2Br)nn1S(=O)(=O)c1ccccc1`, for which the inhibition was 48% (active).

With `CN1CCN(c2ccccc2NC(=O)COc2ccc(C3CCCCC3)cc2)CC1`, the inhibition is 30.4% (active).

For the compound `O=C(Nc1ccc(C(F)(F)F)cc1)c1cccc(-n2cnnn2)c1`, the inhibition was 23.1%.

As to `O=C(/C=C/Sc1ncn[nH]1)c1ccc(Cl)cc1`, the inhibition was 79% (active).

With `Cc1cc(C)n(CC(O)CN(c2ccccc2)S(=O)(=O)c2ccc3ccccc3c2)n1` (configuration not stated), the inhibition is 2.2%.

Consider `COc1ccc(Nc2nc(N)nc(CSC(=S)N3CCC(C)CC3)n2)cc1`, for which the inhibition is -1%.

As to `Cc1cc(C)cc(NC(=S)NCCc2c[nH]c3ccccc23)c1`, the inhibition was -10.2%.

Consider `O=c1oc2ccccc2cc1-c1csc(Nc2ccc(O)cc2)n1`, for which the inhibition is 39.9% (active).

For `O=C(Cc1ccccc1)NC(=S)Nc1ccc(N2CCCCC2)cc1`, the inhibition was 39.8% (active).

For `N/C(=N\OC(=O)CCc1ccccc1)c1ccc(Cl)cc1`, the inhibition was 57.2% (active).

For `COc1ccc(-c2cc(-c3ccc(N)cc3)nc(N)c2C#N)cc1OC`, the inhibition is 33.8% (active).

On to `Cc1nn2c(c1-c1ccccc1)N=C(c1ccco1)CC2c1ccccc1` (configuration not stated), for which the inhibition is -19.4%.

With `Cc1nn(Cc2ccc(Cl)c(Cl)c2)c(C)c1NC(=O)c1cc(C2CC2)on1`, the inhibition was 33.2% (active).

Take `CN(C)c1ccnc2sc(C(=O)c3ccccc3)c(N)c12`: the inhibition is 25.4%.

For the compound `CC(=NCc1ccco1)c1c(C(F)(F)F)[nH]n(-c2nc3ccccc3s2)c1=O`, the inhibition is 57.4% (active).

Consider `O=[N+]([O-])c1ccc2c(c1)Nc1nc3ccccc3nc1N2`, for which the inhibition was 83.8% (active).

As for `CCN1/C(=C\c2ccc3ccccc3[n+]2CC)Sc2cc(C)ccc21`, the inhibition was 78.1% (active).

`COc1ccc(C(=O)O/N=C(\N)Cc2ccc(Cl)cc2Cl)cc1OC`: the inhibition is 86.7% (active).

Regarding `CC(NC(=S)Nc1ccccc1)C1COc2ccccc2O1` (configuration not stated), the inhibition was 40.3% (active).

`C=CCNC(=O)c1ccc2c3n(nc2c1)-c1ccc(C)cc1CO3`: the inhibition was 45.5% (active).

On to `O=C(Oc1ccc([N+](=O)[O-])cc1)c1ccc2ccccc2n1`, for which the inhibition is 33.2% (active).

Take `COc1ccc(Nc2cc(C)nc(-n3nc(C)cc3C)n2)cc1`: the inhibition was 34.1% (active).

As for `O=C1c2ccccc2C(=O)c2c1cccc2N1CCN(Cc2ccccc2)CC1`, the inhibition is 34.2% (active).

For `CC1CCCC(C)N1C(=O)CN1CCN(c2nc(-c3ccc(F)cc3)cs2)CC1` (configuration not stated), the inhibition was 39.2% (active).

As for `CCCCNC(=S)N/N=C1\CCCCc2ccccc21`, the inhibition is 34.3% (active).

Consider `COc1ccc(NC(=S)NCC2CCN(c3ccc(OC)cc3)C2)cc1` (configuration not stated), for which the inhibition is -5.6%.

Turning to `CC1(C)CCSC(/C=C/c2ccccc2)=N1`, the inhibition was 56.7% (active).

As to `O=[N+]([O-])c1cccc(Nc2c3ccccc3nc3ccccc23)c1`, the inhibition was 21.6%.

As for `O=C(Nc1cccc(Cl)c1)OCc1ccccn1`, the inhibition was 41.4% (active).

Consider `Cc1ccc2nc(-c3ccc(Br)cc3)cn2c1`, for which the inhibition was 38.8% (active).

`FC(F)(F)c1cccc(NC(=S)Nc2cccc(Cl)c2)c1`: the inhibition is 26.8%.

In the case of `CCc1ccc(OCC(=O)NCC(c2ccc(Cl)cc2)N2CCCCC2)cc1` (configuration not stated), the inhibition was 44% (active).

Take `O=C(NCc1ccc2c(c1)OCO2)c1c(O)nc2sccn2c1=O`: the inhibition was 27.8%.

In the case of `COc1ccc2nc(N3CCN(C(=O)c4ccc([N+](=O)[O-])o4)CC3)sc2c1`, the inhibition is 82.2% (active).

Consider `O=C(N/N=C\c1cccc(Br)c1)c1ccccc1-n1cccc1`, for which the inhibition is -4.2%.

For `CCCc1[nH]nc2c1C(c1ccc(Br)s1)C(C#N)=C(N)O2` (configuration not stated), the inhibition is 73.4% (active).

For `Cc1ccc(/C=N/NC(=S)NC2CCCCC2)o1`, the inhibition was 11.8%.

Regarding `COc1cccc(OCc2cc(C(=O)N3CCN(C(=O)c4ccco4)CC3)no2)c1`, the inhibition is 8.3%.

For the compound `CCc1ccc2c(c1)C1(NN=C(c3ccccc3)S1)C(=O)N2` (configuration not stated), the inhibition is 43.3% (active).

As for `c1ccc(-c2nccc(-c3ccc(-n4cnc5ccccc54)cc3)n2)nc1`, the inhibition is -3.75%.

For the compound `Cc1ccccc1OCC(=O)Nc1ccc(N2CCN(C(=O)C(C)C)CC2)c(Cl)c1`, the inhibition was 62.8% (active).

As for `Cc1ccccc1NCC(=O)N/N=C\c1ccc([N+](=O)[O-])s1`, the inhibition was 37.2% (active).

Take `CC1CCC2CCCCC2N1C(=O)c1cc([N+](=O)[O-])cc([N+](=O)[O-])c1` (configuration not stated): the inhibition was 33% (active).

Regarding `O=c1nc2s/c(=C\c3ccco3)c(=O)n2nc1Cc1ccccc1`, the inhibition was 56.5% (active).

Values taken from PubChem BioAssay AID463215 (Sanford-Burnham Center for Chemical Genomics, 2010).
